Screening data (PubChem)
In the library only some 1.8% were active in any assay of this set; here they are far more common.
MsrA inhibitor – inhibits bovine methionine sulfoxide reductase A; purified bovine MsrA, absorbance read-out; AID 651718; 0.75% of 360,000 active; inhibition, % at 15.5 µM; in the data active = inhibition above about 4.5%
m5-HT2A agonist – activates the mouse 5-HT2A serotonin receptor. P35363. CHO-K1 mHTR2A beta-arrestin complementation, luminescence; percent of 30 µM serotonin response. activation, % at 7.6 µM. 0.66% of 360,000 active. AID 624169;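 active = activation above a run cutoff, the mean activation of all tested compounds plus 3 SD, cut at about 14% in these data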
MsrA act – activators of bovine methionine sulfoxide reductase A | purified bovine MsrA, absorbance read-out | activation, % at 10.6 µM | 0.3% of 360,000 active | AID 602163; in the data active = activation above about 7.5%
GC-A act – GC-A (human) enzyme activation; HEK293 GC-A cells, cGMP TR-FRET, EC30 ANP; 0% at EC30 ANP, 100% saturating ANP; activation, % at 10 µM; 0.14% of 370,000 active; in the data active = activation above about 40%
NPR2 activator – GC-B (human) receptor activation; P20594; HEK293-GC-B cells, CNP EC30, cGMP TR-FRET; 0% at EC30 CNP, 100% saturating CNP; activation, % at 10 µM; 0.11% of 370,000 active; AID 1920062;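 active = activation at 10 µM reaching about 35% in either raw or pattern-adjusted values, limit read from the data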
Target sequence (P20594 whole entry, looked up): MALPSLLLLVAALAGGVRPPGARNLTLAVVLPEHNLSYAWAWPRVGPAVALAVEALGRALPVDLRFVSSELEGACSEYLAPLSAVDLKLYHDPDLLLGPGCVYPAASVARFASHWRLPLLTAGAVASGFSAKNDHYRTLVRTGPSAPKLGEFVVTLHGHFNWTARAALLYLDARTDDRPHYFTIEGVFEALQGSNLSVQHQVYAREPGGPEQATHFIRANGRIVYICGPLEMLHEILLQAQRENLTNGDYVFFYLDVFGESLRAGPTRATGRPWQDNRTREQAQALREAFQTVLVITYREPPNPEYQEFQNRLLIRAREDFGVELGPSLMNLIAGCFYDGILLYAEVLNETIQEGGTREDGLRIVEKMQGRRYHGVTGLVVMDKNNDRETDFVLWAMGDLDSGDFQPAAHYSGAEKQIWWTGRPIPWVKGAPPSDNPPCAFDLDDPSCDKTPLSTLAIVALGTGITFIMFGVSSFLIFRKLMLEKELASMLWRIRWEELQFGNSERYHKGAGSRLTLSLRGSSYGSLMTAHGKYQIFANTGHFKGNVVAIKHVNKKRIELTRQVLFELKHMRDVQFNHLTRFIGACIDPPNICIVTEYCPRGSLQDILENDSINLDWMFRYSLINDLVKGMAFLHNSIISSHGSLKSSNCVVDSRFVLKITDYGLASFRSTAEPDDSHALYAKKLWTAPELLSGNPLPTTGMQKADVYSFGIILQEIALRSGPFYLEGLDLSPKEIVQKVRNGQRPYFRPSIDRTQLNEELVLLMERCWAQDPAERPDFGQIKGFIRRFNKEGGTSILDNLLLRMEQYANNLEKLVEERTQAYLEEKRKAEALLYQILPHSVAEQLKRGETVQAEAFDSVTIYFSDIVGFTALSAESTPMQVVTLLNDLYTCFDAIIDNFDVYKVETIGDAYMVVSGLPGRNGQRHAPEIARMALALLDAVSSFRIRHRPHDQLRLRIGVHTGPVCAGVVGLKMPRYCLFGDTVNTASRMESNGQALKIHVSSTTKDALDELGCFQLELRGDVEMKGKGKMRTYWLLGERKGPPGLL
MOR ag counter – counter-screen for mouse HTR2A agonists: human mu opioid receptor agonists | activation, % at 9.3 µM | 5.3% of 2,300 active | shares compounds with m5-HT2A agonist | U2OS OPRM1 beta-arrestin PathHunter, luminescence; DMSO 0%, DAMGO 9.3 µM 100%;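 active = mean activation above the mean of DMSO-only wells plus 3 SD, cut at about 0.5% in these data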
m5-HT2A ag conf – mouse HTR2A agonism confirmed | shares compounds with m5-HT2A agonist | CHO-K1 PathHunter beta-arrestin recruitment, luminescence; DMSO 0%, 30 µM serotonin 100% | 19% of 2,300 active | activation, % at 7.6 µM;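 active = mean activation across triplicates above the hit threshold derived in the original primary screen, cut at about 15% in these data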
Of the large screens only hits and unclear results are named; the others gave an inactive call (follow-up assays come after a bar, where shown); ! = repeats disagree.

O=C(Nc1ccccc1C(=O)Nc1ccc2c(c1)OCO2)c1ccco1	none
CN1CCc2c(sc3c2c(=O)n(-c2cccc(Cl)c2)c2nncn32)C1	m5-HT2A agonist 23 | MOR ag counter inactive | m5-HT2A ag conf inactive
COC(=O)C[C@@H]1CC[C@@H]2[C@@H](COc3ccc(NC(C)=O)cc3C(=O)N2C)O1	none (no result: MsrA inhibitor, m5-HT2A agonist, MsrA act)
Cc1cc(-c2ccc(C)c(S(=O)(=O)NCCCN3CCN(c4ccccc4)CC3)c2)on1	none
CCNC(=O)N1CCN(c2ccc(N3CCN(C(=O)NCC)[C@@H](C)C3)c(C)c2)[C@H](C)C1	none (no result: m5-HT2A agonist, MsrA act)
N#Cc1ccc(OC[C@@H](O)CN2CCC(C(O)(c3ccccc3)c3ccccc3)CC2)cc1	none (no result: MsrA inhibitor, m5-HT2A agonist, MsrA act)
CCOc1ccccc1CN1CCNC(=O)C1CC(=O)NCc1cc(C)n(C)n1 (stereo not given)	none
Cc1ccc(S(=O)(=O)N2CCC(C(=O)N3CCC3)CC2)cc1	m5-HT2A agonist 17 | MOR ag counter inactive | m5-HT2A ag conf inactive
CC(C)C(=O)Nc1c2c(nn1-c1ccc(F)cc1)CSC2	m5-HT2A agonist 16 | MOR ag counter inactive | m5-HT2A ag conf inactive
O=S(=O)(c1ccc(OCC(O)CN2CCN(c3ccccc3)CC2)cc1)N1CCOCC1 (stereo not given)	m5-HT2A agonist 18 | MOR ag counter inactive | m5-HT2A ag conf 83
O=C(COc1ccccc1Cl)NCC(c1cccs1)N1CCOCC1 (stereo not given)	none
Cc1cc(Br)cc(Cl)c1OCC(=O)N1CCN(C(=O)c2ccco2)CC1	none
COC(=O)[C@]12CCCCC=C1N(Cc1ccc(OC)cc1)C(=O)[C@@H]2CC(=O)NCc1cccs1	none (no result: MsrA inhibitor, m5-HT2A agonist, MsrA act)
Oc1ccc(CCNc2c3ccccc3nc3ccccc23)cc1O	m5-HT2A agonist 42.0 | MOR ag counter inactive | m5-HT2A ag conf 57.9
CN1CCN(S(=O)(=O)c2cccc(C(=O)Nc3cc(C(N)=O)cc(C(N)=O)c3)c2)CC1	m5-HT2A agonist 16 | MOR ag counter inactive | m5-HT2A ag conf inactive
CC(C)(C)OC(=O)N1CCC(NC(=O)c2nc[nH]c2C(=O)NCc2ccccc2)CC1	none
C=C(C)c1cccc(C(C)(C)NC(=O)Nc2ccc(C)cn2)c1	m5-HT2A agonist 14.7 | MOR ag counter inactive | m5-HT2A ag conf 32.1
C=CCN1[C@@H](CC(C)C)COc2cccc(N3CCCC3)c2S1(=O)=O	none (no result: MsrA inhibitor, m5-HT2A agonist, MsrA act)
Cc1ccc(CNC(=O)CCS(=O)(=O)c2cc3c(cc2Br)CCN3C(=O)C2CC2)o1	none (no result: MsrA inhibitor, m5-HT2A agonist, MsrA act)
COc1ccc(CCNc2ccc(S(N)(=O)=O)cn2)cc1	m5-HT2A agonist 16 | MOR ag counter inactive | m5-HT2A ag conf inactive
CC(C)CC(=O)Nc1nnc(SCC(=O)NCc2ccc3c(c2)OCO3)s1	m5-HT2A agonist 15 | MOR ag counter inactive | m5-HT2A ag conf inactive
C=CCN1CCc2cc(O)c(O)cc2C(c2ccccc2)C1 (stereo not given)	m5-HT2A agonist 29 | MOR ag counter inactive | m5-HT2A ag conf 86
CCCCNC(=O)C1CCCN1C(=O)Nc1cc(Cl)cc(Cl)c1 (stereo not given)	none (no result: MsrA inhibitor, m5-HT2A agonist, MsrA act)
CCc1nc2ccc(C(=O)N3CCN(S(=O)(=O)CC)CC3)cn2c1N(C)Cc1cccs1	m5-HT2A agonist 17 | MOR ag counter inactive | m5-HT2A ag conf inactive
CC(C)C[C@H]1C(=O)N2CCC[C@H]2[C@]2(O)O[C@](NC(=O)[C@@H]3C=C4c5cccc6[nH]c(Br)c(c56)CC4N(C)C3)(C(C)C)C(=O)N12 (stereo not given in full)	m5-HT2A agonist 41 | MOR ag counter inactive | m5-HT2A ag conf 127
CC(=O)N1CCN(CCS(=O)(=O)c2cc(Cl)ccc2Cl)CC1	none
COc1ccccc1C(=O)C1CCCN(Cc2ccc3c(c2)OCCO3)C1 (stereo not given)	m5-HT2A agonist 33 | MOR ag counter inactive | m5-HT2A ag conf 16
O=C(OCC#CCSc1nnc(-c2ccccc2F)o1)c1ccc(F)cc1	none (no result: MsrA inhibitor, m5-HT2A agonist, MsrA act)
Cc1nc(-c2nc(-c3c(C(=O)NNC(=O)Nc4ccccc4)noc3C)cs2)cs1	none
CC(=O)N1CCc2cc(S(=O)(=O)NCCC(=O)N(C)C3CCCCC3)ccc21	none (no result: MsrA inhibitor, m5-HT2A agonist, MsrA act)
O=C(O)c1ccc(S(=O)(=O)NN=Cc2c[nH]c3ccccc23)cc1	none
Cc1ccc(OCCn2c(CCNC(=O)C3CCCCCC3)nc3ccccc32)cc1	none (no result: MsrA inhibitor, m5-HT2A agonist, MsrA act)
COCCCN1C(=O)[C@H](CC(=O)N2CCN(C(=O)c3ccco3)CC2)[C@]2(C(=O)OC)CCCCC=C12	none (no result: MsrA inhibitor, m5-HT2A agonist, MsrA act)
O=C(NCc1cccs1)C1CC1	none
COc1ccc(F)cc1C(=O)C1CCCN(Cc2ccc3c(c2)OCCO3)C1 (stereo not given)	m5-HT2A agonist 26 | MOR ag counter 2.8 | m5-HT2A ag conf 28
CCCCNC(=O)C1(C)CCCCN1C(=O)c1ccc2c(c1)CCO2 (stereo not given)	m5-HT2A agonist 17.6 | MOR ag counter inactive | m5-HT2A ag conf inactive
COc1ccc(-c2cc(C)no2)cc1S(=O)(=O)NCCCN1CCN(c2ccccc2)CC1	m5-HT2A agonist 17 | MOR ag counter inactive | m5-HT2A ag conf 26
CC[C@@]1(c2ccc(C)cc2)C(=O)N(C(=O)OC)N1C(=O)OC	none (no result: MsrA inhibitor, m5-HT2A agonist, MsrA act)
Cc1cccc(C)c1OCC(O)CN1CCN(c2ccccc2)CC1 (stereo not given)	m5-HT2A agonist 15 | MOR ag counter inactive | m5-HT2A ag conf 61
CN(C)C(=O)CCc1ccc2c3c([nH]c2c1)[C@]1(C)[C@@H](C(=O)N2CCOCC2)C[C@H](CC(=O)NCc2cccc(C(F)(F)F)c2)C(=O)N1CC3	m5-HT2A agonist 15.1 | MOR ag counter inactive | m5-HT2A ag conf inactive
CC(NC(=O)c1nn(C)c(=O)c2ccccc12)c1ccc(F)cc1 (stereo not given)	m5-HT2A agonist 15 | MOR ag counter inactive | m5-HT2A ag conf inactive
O=C1c2ccccc2C(=O)N1c1ncccn1	m5-HT2A agonist 22 | MOR ag counter inactive | m5-HT2A ag conf inactive
COc1cc(NC(=O)CCc2nnc3ccc(N4CCCC4)nn23)cc(OC)c1OC	none
O=C(NCCc1c[nH]c2ccccc12)OCc1cn(Cc2ccc(C(F)(F)F)cc2)nn1	none (no result: MsrA inhibitor, m5-HT2A agonist, MsrA act)
O=C(NC1CCC(O)CC1)c1ccc(NS(=O)(=O)c2cccc([N+](=O)[O-])c2)cc1 (stereo not given)	m5-HT2A agonist 15 | MOR ag counter inactive | m5-HT2A ag conf inactive
Oc1c(/C=N/c2ccccn2)sc2ccccc12	m5-HT2A agonist 15.5 | MOR ag counter inactive | m5-HT2A ag conf inactive
O=C(Nc1cnc2ccccn2c1=O)c1ccc(F)cc1	m5-HT2A agonist 17.1 | MOR ag counter inactive | m5-HT2A ag conf inactive
COc1ccc(-c2nc(CS(=O)CC(=O)NCCCN3CCOCC3)c(C)o2)cc1OC (stereo not given)	m5-HT2A agonist 17 | MOR ag counter inactive | m5-HT2A ag conf inactive
Cc1ccc(NC(=O)COc2ccc(S(=O)(=O)N3CCOCC3)cc2)cc1	m5-HT2A agonist 20.5 | MOR ag counter inactive | m5-HT2A ag conf inactive
COc1ccc(CC(=O)OCC(=O)Nc2ncc(Cl)c(C)c2Cl)cc1	m5-HT2A agonist 15 | MOR ag counter inactive | m5-HT2A ag conf inactive
